Out of some 5,500 compounds screened, about 2,000 (36%) were called active. Inconclusive results (about 18%) are left out. Cut-off read from the data, not from the text of the source: active = normalized growth mostly below about 0.91 (no sharp cut-off); inconclusive = no clear call, values can overlap the other calls; inactive = mostly above about 0.92. This is one part of the list.
Assay: chemical genetic growth profiling, strain panel (AID 1159580);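 note: tested at 20 µM; growth read once vehicle control cultures reached saturation at 30 °C; 1 = growth at the plate median or of vehicle wells; lower values mean less growth of the strain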
Conditions: growth OD

Measured: normalized growth

OCCN1C[C@@H](O)[C@@H](O)C(O)C1CO (stereo partly specified)
inactive: S. cerevisiae deletion strains, locus YKL009W, strain mrt4, hits give low values 1.01 | S. cerevisiae deletion strains, locus YKL068W, hits give low values 1.01 | S. cerevisiae deletion strains, locus YKL085W, strain MDH1 (second series), hits give low values 1 | S. cerevisiae deletion strains, locus YKL085W, strain MDH1, hits give low values 1 | S. cerevisiae deletion strains, locus YKL160W, strain elf1, hits give low values 1.01 | S. cerevisiae deletion strains, locus YKL190W, strain CNB1, hits give low values 1.02 | S. cerevisiae deletion strains, locus YKR001C, strain vps1, hits give low values 0.999 | S. cerevisiae deletion strains, locus YKR026C, strain gcn3, hits give low values 1.02 | S. cerevisiae deletion strains, locus YKR091W, strain srl3, hits give low values 1 | S. cerevisiae deletion strains, locus YLL001W, strain dnm1, hits give low values 1.02 | S. cerevisiae deletion strains, locus YLL026W, hits give low values 1.01 | S. cerevisiae deletion strains, locus YLL041C, strain sdh2, hits give low values 1 | S. cerevisiae deletion strains, locus YLR027C, strain aat2, hits give low values 0.992 | S. cerevisiae deletion strains, locus YLR039C, strain RIC1, hits give low values 0.958 | S. cerevisiae deletion strains, locus YLR058C, strain SHM2, hits give low values 1.02 | S. cerevisiae deletion strains, locus YLR102C, strain apc9, hits give low values 0.997 | S. cerevisiae deletion strains, locus YLR113W, strain HOG1, hits give low values 1.04 | S. cerevisiae deletion strains, locus YLR221C, strain rsa3, hits give low values 1.01 | S. cerevisiae deletion strains, locus YLR258W, strain gsy2, hits give low values 1 | S. cerevisiae deletion strains, locus YLR262C, strain YPT6 (second series), hits give low values 0.994 | S. cerevisiae deletion strains, locus YLR262C, strain YPT6, hits give low values 1 | S. cerevisiae deletion strains, locus YLR268W, strain sec22, hits give low values 1 | S. cerevisiae deletion strains, locus YLR320W, strain mms22, hits give low values 1.01 | S. cerevisiae deletion strains, locus YLR330W, strain CHS5, hits give low values 1.01 | S. cerevisiae deletion strains, locus YLR342W, strain FKS1 (second series), hits give low values 1.01 | S. cerevisiae deletion strains, locus YLR342W, strain FKS1, hits give low values 0.99 | S. cerevisiae deletion strains, locus YLR357W, strain rsc2, hits give low values 1 | S. cerevisiae deletion strains, locus YLR370C, strain arc18, hits give low values 1 | S. cerevisiae deletion strains, locus YLR371W, strain rom2, hits give low values 0.995 | S. cerevisiae deletion strains, locus YLR384C, strain iki3, hits give low values 1 | S. cerevisiae deletion strains, locus YLR418C, strain cdc73, hits give low values 0.977 | S. cerevisiae deletion strains, locus YML016C, strain PPZ1, hits give low values 1.01 | S. cerevisiae deletion strains, locus YML032C, strain rad52, hits give low values 1.01 | S. cerevisiae deletion strains, locus YML120C, strain ndi1, hits give low values 1.02 | S. cerevisiae deletion strains, locus YML124C, strain tub3, hits give low values 1.01 | S. cerevisiae deletion strains, locus YMR058W, strain fet3, hits give low values 1 | S. cerevisiae deletion strains, locus YMR078C, strain ctf18, hits give low values 1 | S. cerevisiae deletion strains, locus YMR125W, strain sto1, hits give low values 0.997 | S. cerevisiae deletion strains, locus YMR129W, hits give low values 0.997 | S. cerevisiae deletion strains, locus YMR205C, strain PFK2, hits give low values 1 | S. cerevisiae deletion strains, locus YMR223W, strain ubp8, hits give low values 1 | S. cerevisiae deletion strains, locus YMR231W, strain pep5, hits give low values 1 | S. cerevisiae deletion strains, locus YMR263W, strain SAP30, hits give low values 1.02 | S. cerevisiae deletion strains, locus YMR307W, strain GAS1, hits give low values 1.01 | S. cerevisiae deletion strains, locus YNL067W, strain RPL9B, hits give low values 1.02 | S. cerevisiae deletion strains, locus YNL071W, strain lat1, hits give low values 0.993 | S. cerevisiae deletion strains, locus YNL128W, strain TEP1, hits give low values 1.02 | S. cerevisiae deletion strains, locus YNL153C, strain GIM3, hits give low values 1.01 | S. cerevisiae deletion strains, locus YNL183C, strain NPR1, hits give low values 0.97 | S. cerevisiae deletion strains, locus YNL209W, strain ssb2, hits give low values 1 | S. cerevisiae deletion strains, locus YNL233W, strain BNI4, hits give low values 1.02 | S. cerevisiae deletion strains, locus YNL248C, strain rpa49, hits give low values 1.02 | S. cerevisiae deletion strains, locus YNL250W, strain rad50, hits give low values 1 | S. cerevisiae deletion strains, locus YNL271C, strain bni1, hits give low values 0.986 | S. cerevisiae deletion strains, locus YNL298W, strain CLA4, hits give low values 0.994 | S. cerevisiae deletion strains, locus YNL307C, strain MCK1, hits give low values 1.01 | S. cerevisiae deletion strains, locus YNL322C, strain KRE1 (second series), hits give low values 1.02 | S. cerevisiae deletion strains, locus YNL322C, strain KRE1, hits give low values 1.01 | S. cerevisiae deletion strains, locus YNR049C, strain mso1, hits give low values 1 | S. cerevisiae deletion strains, locus YNR052C, strain pop2, hits give low values 0.999 | S. cerevisiae deletion strains, locus YOL006C, strain TOP1, hits give low values 1.04 | S. cerevisiae deletion strains, locus YOL012C, strain htz1 1.11 | S. cerevisiae deletion strains, locus YOL147C, strain pex11, hits give low values 1 | S. cerevisiae deletion strains, locus YOR001W, strain rrp6, hits give low values 1 | S. cerevisiae deletion strains, locus YOR061W, strain CKA2, hits give low values 1.01 | S. cerevisiae deletion strains, locus YOR069W, strain VPS5, hits give low values 1.01 | S. cerevisiae deletion strains, locus YOR070C, strain gyp1, hits give low values 0.997 | S. cerevisiae deletion strains, locus YOR080W, strain dia2, hits give low values 1.01 | S. cerevisiae deletion strains, locus YOR083W, strain WHI5, hits give low values 1 | S. cerevisiae deletion strains, locus YOR106W, strain vam3, hits give low values 1.03 | S. cerevisiae deletion strains, locus YOR136W, strain idh2, hits give low values 0.998 | S. cerevisiae deletion strains, locus YOR144C, strain elg1, hits give low values 1 | S. cerevisiae deletion strains, locus YOR184W, strain ser1, hits give low values 1 | S. cerevisiae deletion strains, locus YOR231W, strain MKK1, hits give low values 1.01 | S. cerevisiae deletion strains, locus YOR265W, strain rbl2, hits give low values 0.988 | S. cerevisiae deletion strains, locus YOR270C, strain vph1, hits give low values 1.05 | S. cerevisiae deletion strains, locus YOR290C, strain snf2, hits give low values 1.01 | S. cerevisiae deletion strains, locus YOR316C, strain cot1, hits give low values 0.997 | S. cerevisiae deletion strains, locus YPL051W, strain arl3, hits give low values 1 | S. cerevisiae deletion strains, locus YPL055C, strain LGE1, hits give low values 1.05 | S. cerevisiae deletion strains, locus YPL078C, strain atp4, hits give low values 1.01 | S. cerevisiae deletion strains, locus YPL106C, strain sse1, hits give low values 1.03 | S. cerevisiae deletion strains, locus YPL240C, strain hsp82, hits give low values 1 | S. cerevisiae deletion strains, locus YPL241C, strain CIN2, hits give low values 1.01 | S. cerevisiae deletion strains, locus YPL256C, strain CLN2, hits give low values 1.02 | S. cerevisiae deletion strains, locus YPR119W, strain clb2, hits give low values 0.996 | S. cerevisiae deletion strains, locus YPR141C, strain kar3, hits give low values 1 | S. cerevisiae deletion strains, locus YPR163C, strain tif3, hits give low values 1 | S. cerevisiae deletion strains, locus YPR167C, strain met16, hits give low values 0.997 | S. cerevisiae deletion strains, strain wtn01, hits give low values 1 | S. cerevisiae strains, strain wild type, hits give low values 1.01
